Reference: PubChem BioAssay AID1903 (Southern Research Specialized Biocontainment Screening …, 2009)
Where “and” joins values, the source holds several entries; their conditions need not be identical. Equal values may be shown once. Hit rate of the full screen: of about 310,000 compounds, about 1,200 (0.39%) were called active. How the calls were made is not given here. Not all results are given here. Results with a measured potency or affinity are listed apart.

molecular target: Large T antigen (Simian virus 40) (UniProt P03070); assay: SV40 large T antigen inhibitors, biochemical (AID 1903); settings: SV40 large T antigen ATPase/helicase inhibition assay; at 20 µM; hits give high values
Sequence (P03070 whole entry, looked up): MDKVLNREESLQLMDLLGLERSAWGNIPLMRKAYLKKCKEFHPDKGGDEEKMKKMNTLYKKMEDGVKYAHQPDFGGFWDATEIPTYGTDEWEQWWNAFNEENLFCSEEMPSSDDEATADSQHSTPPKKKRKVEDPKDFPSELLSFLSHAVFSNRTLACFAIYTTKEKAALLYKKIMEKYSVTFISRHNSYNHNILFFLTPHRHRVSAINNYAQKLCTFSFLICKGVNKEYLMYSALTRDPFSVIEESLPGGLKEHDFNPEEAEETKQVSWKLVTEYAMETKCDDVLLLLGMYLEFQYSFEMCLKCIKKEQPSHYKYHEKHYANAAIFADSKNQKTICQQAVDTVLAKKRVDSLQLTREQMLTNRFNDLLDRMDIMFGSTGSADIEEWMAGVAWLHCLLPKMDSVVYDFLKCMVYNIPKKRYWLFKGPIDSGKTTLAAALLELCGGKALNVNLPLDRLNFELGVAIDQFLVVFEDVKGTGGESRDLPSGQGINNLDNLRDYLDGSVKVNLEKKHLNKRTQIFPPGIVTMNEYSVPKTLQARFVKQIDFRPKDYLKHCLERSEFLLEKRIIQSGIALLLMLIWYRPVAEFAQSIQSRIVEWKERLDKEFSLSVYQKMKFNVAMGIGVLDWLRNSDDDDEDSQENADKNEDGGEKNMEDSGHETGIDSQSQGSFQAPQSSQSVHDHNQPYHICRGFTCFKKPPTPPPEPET

inhibition, inactive:
CC(C)C(=O)NNC(=O)c1csc(CS(=O)(=O)c2ccc(Cl)cc2)n1 9.42%
Cc1cnc(C(=O)NC2CCSc3ccccc32)cn1 (stereo not given) 9.84%
CC(C)[C@@H]1CC[C@@H](C)c2c(-c3ccccc3)n[nH]c21 -1.85%
CN1CCC(=C2c3ccccc3C(O)c3ccccc32)CC1 (stereo not given) 5.26%
COc1cc2c(cc1OC)C(Cc1ccc(O)cc1)N(C)CC2 (stereo not given) 2.71%
CN1CCc2cc3c(c4c2[C@H]1[C@H](O)c1ccccc1-4)OCO3 14.8%
COc1ccc2c(c1O)-c1ccccc1CCN(C)C2 20.8%
COc1c(O)ccc2c1CN1CCc3cc4c(cc3C1C2)OCO4 (stereo not given) 58.7%
CN1CCc2cccc3c2[C@@H]1Cc1ccc(O)c(O)c1-3 39.9%
CCC(C)NCCC(=O)Nc1ccc(Cl)c(S(=O)(=O)Nc2ccc(Cl)cc2)c1 (stereo not given) 7.37%
O=C(Nc1cccc(-c2nn[nH]n2)c1)c1ccc(Cl)s1 8.59%
Cc1cc(C(=O)Nc2cccc(C(=O)O)c2)c(C)o1 4.39%
CC(C)(C)c1cc(N)n(-c2ccc(C(=O)O)cc2)n1 11.4%
C/C(CC(=O)Nc1ccccn1)=N\NC(=O)c1ccc2ccccc2c1 -45.2%
C/C(CC(=O)Nc1ccc(N(C)C)cc1)=N\NC(=O)c1ccccn1 28.2%
C/C(CC(=O)Nc1ccc(N(C)C)cc1)=N\NC(=O)c1ccc(F)cc1 29.8%
COc1ccc(NC(=O)C/C(C)=N/NC(=O)c2cnccn2)cc1 -3.03%
C/C(CC(=O)Nc1ccc(N(C)C)cc1)=N\NC(=O)c1ccc(C(C)(C)C)cc1 9.71%
CCC(=O)N/N=C(\C)CC(=O)Nc1ccc2ccccc2c1 11.7%
Cc1ccc(N(Cc2ccc(C(=O)Nc3c(C)n(C)n(-c4ccccc4)c3=O)cc2)S(C)(=O)=O)cc1C 9.36%
O=C1[C@@H]2Cc3c([nH]c4ccccc34)C(c3ccccc3)N2C(=O)CN1CCO (stereo not given in full) 9.64%
CCC(C)NC(=O)CCc1nnc2ccc(N3CCC(C)CC3)nn12 (stereo not given) 6.91%
Nc1cc(S(=O)(=O)O)cc([N+](=O)[O-])c1O 23%
Oc1ccc(Cl)cc1N=Nc1ccccc1 8.08%
O=S(=O)(O)c1cccc(N=Nc2c(O)ccc3ccccc23)c1 7.77%
Cc1ccc(N=Nc2ccc(N)cc2C)c(S(N)(=O)=O)c1 10.1%
C#CCOCCOCCOCCNc1nc(N2CCN(C(=O)C([C@@H](C)CC)n3cc(C(N)Cc4ccc(O)cc4)nn3)CC2)nc(N2CCN(C(=O)[C@H](CCC(=O)O)n3cc(C(N)Cc4ccc(O)cc4)nn3)CC2)n1 (stereo not given in full) 18.6%
CN(CC(=O)Nc1ccc(Cl)cc1)CC(=O)Nc1ccc(F)c(F)c1F -109%
O=C(NCc1ccccn1)C1CCCN(S(=O)(=O)c2cccc3nsnc23)C1 (stereo not given) 9.56%
O=C(c1ccc(Oc2ccc(C(F)(F)F)cc2[N+](=O)[O-])cc1)N1CCOCC1 1.7%
O=C(Nc1cccc(Br)c1)c1ccc(CN2CCc3ccccc3C2)cc1 6.55%
Nc1nc(Nc2ccccc2)nc(N2CCOCC2)c1[N+](=O)[O-] 0.42%
CCOC(=O)c1cc(-c2ccccc2)sc1N 6.85%
Nc1sc(-c2ccccc2)cc1C(=O)O 4.81%
COC(=O)c1cc(-c2ccccc2)sc1N 11.1%
CCOC(=O)c1cc(CC)sc1N 14.6%
CC(OC(=O)c1oc2ccccc2c1CSC1CCCCC1)C(=O)NC(N)=O (stereo not given) 6.96%
Cc1[nH]c2ccc(C(=O)NCCCN3CCN(C)CC3)cc2c1C 15.6%
O=C(/C=C/c1ccccc1)N1CCN(c2ccc([N+](=O)[O-])c(N3CCOCC3)c2)CC1 9.06%
CC(=O)N1CCN(c2ccc(NCc3ccccc3)cc2)CC1 8.55%
CCc1ccc(CNc2ccc(N3CCN(C(C)=O)CC3)cc2)cc1 9.55%
Cc1ccc(CNc2ccc(N3CCOCC3)cc2)s1 14.2%
CC(=O)N1CCN(c2ccc(NCc3ccc(C)cc3)cc2)CC1 14.1%
COc1ccc(CNC(=O)CCCn2nc(C)c3c(C)n(-c4ccccc4)nc3c2=O)cc1 12.9%
CCOc1ccccc1-c1noc(CCC(=O)Nc2cccnc2)n1 10.5%
COc1ccc(-c2c(-c3ccc(OCC(=O)NN)cc3O)n[nH]c2C)cc1OC 5.82%
C=C(C)COc1ccc(-c2n[nH]c(C)c2-c2ccc(OC)c(OC)c2)c(O)c1 13.9%
N#C[C@H]1C2OC2c2ccccc2N1C(=O)c1ccccc1 (stereo not given in full) 3.71%
O=c1cc(CO)oc(CN2CCN(c3ccccc3)CC2)c1O 3.29%
COc1ccc(Cl)cc1NC(=S)Nc1cccnc1 5.19%
CC(=O)O[C@]1(C(C)=O)CC[C@H]2[C@@H]3C=C(C)C4=CC(=O)CC[C@]4(C)[C@H]3CC[C@@]21C 24.3% and 8.14%
CC(=O)O[C@]1(C(C)=O)CCC2C3C=C(C)C4=CC(=O)CC[C@]4(C)C3CC[C@@]21C (stereo not given in full) 6.68%
CC(=O)O[C@]1(C(C)=O)CC[C@H]2[C@@H]3C[C@H](C)C4=CC(=O)CC[C@]4(C)[C@H]3CC[C@@]21C 21.1% and 1.31%
Cc1ccccc1NC(=O)CN1C(=O)COc2ccc(S(=O)(=O)N3CCCC3)cc21 2.93%
O=C(Nc1ccncc1)Nc1ccc(Cl)cc1 10.4%
Cc1cc(C(=O)NCc2ccco2)c2cc(F)ccc2n1 5.22%
CCCCn1c(N)c(N(CCC(C)C)C(=O)c2cc(-c3ccco3)nc3ccccc23)c(=O)[nH]c1=O 28.5%
CCOc1ccc(C(=O)NC2CC(=O)N(c3ccc4c(c3)OCCO4)C2)cc1 (stereo not given) 30.1%
COc1ccc(/C=C/C(=O)c2ccc([N+](=O)[O-])o2)cc1OC 17.4%
Cc1ccc(/C=C/C(=O)c2ccc([N+](=O)[O-])o2)cc1 24.6%
Cc1cccc(/C=C/C(=O)c2ccc([N+](=O)[O-])o2)c1 27.2%
COc1ccc(/C=C/C(=O)c2ccc([N+](=O)[O-])o2)cc1 2.57%
Cc1cccc(NC(=O)c2ccc([N+](=O)[O-])o2)c1C -1.78%
O=C(/C=C/c1ccc(Cl)cc1)c1ccc([N+](=O)[O-])o1 34.3%
CC(=O)CC1(C)OC(N)=C(C#N)C1(C#N)C#N (stereo not given) 5.62%
N#Cc1ccc(C(=O)Nc2cc(-c3ccccc3)nn2-c2ccccc2)cc1 2.51%
Cc1cc(-c2sccc2C)nc(-n2cccc2)n1 1.14%
O=C1Nc2ccccc2Nc2ccccc21 0.33%
Cc1ccc(N=C2CCCCCN2C)c(C#N)c1 15.4%
CCN(CC)CCC(=O)N1c2ccccc2CCc2ccc(NC(=O)OC)cc21 6.36%
COC(=O)/C(=C\Nc1ccc(Cl)cc1Cl)NC(=O)c1ccc(Cl)cc1Cl 6.46%
COc1ccc(/C=C2/SC(=S)N(n3c(C)ccc3C)C2=O)cc1 12.7%
O=C(CSc1cccc2cccnc12)N/N=C/c1ccc(F)cc1 5.35%
O=C(COc1cccc2cccnc12)N/N=C/c1ccccc1O 0.79%
COc1cccc(/C=N/NC(=O)CSc2cccc3cccnc23)c1 14.4%
NNC(=O)c1ccc(CSc2cccc3cccnc23)cc1 8.28%
O=C(N/N=C/c1ccccc1Br)c1ccc(CSc2cccc3cccnc23)cc1 8.68%
O=C(CSc1cccc2cccnc12)N/N=C/c1ccncc1 13.8%
O=C(CSc1cccc2cccnc12)N/N=C/c1cccc(O)c1 3.2%
COc1ccc(/C=N/NC(=O)COc2cccc3cccnc23)cc1OC 16.2%
COc1ccc(NC(=O)CN(C)C(=O)Cc2ccc3c(c2)OCCO3)cc1 4.23%
CSCC(=O)N1CCc2ccc(NC(=O)c3ccccc3Cl)cc2C1 3.34%
COc1ccccc1NC(=O)CCS(=O)(=O)c1cc2c(cc1Cl)NC(=O)CO2 -2.36%
Cn1nc(C(=O)NC2=NCCS2)ccc1=O 16.5%
CC1(C)CC(NC(=O)COc2ccc3ccccc3c2)CC(C)(C)N1 12.2%
COc1ccc(NC(=O)CSc2nc3sc(C)cc3c(=O)n2C)cc1 8.62%
CC(CC(=O)NC(C)c1ccc2c(c1)OCCO2)c1ccccc1 (stereo not given) 7.67%
O=S(=O)(c1ccccc1OC(F)(F)F)N1CCN(c2ccnc3cc(Cl)ccc23)CC1 4.46%
Cc1nc(=O)c(-c2ccccc2)c(C)n1Cc1ccccc1 1.9%
O=C(COc1ccccc1[N+](=O)[O-])N/N=C/c1ccncc1 25.8%
O=C(COc1ccccc1[N+](=O)[O-])N/N=C/c1ccc(O)c([N+](=O)[O-])c1 7.71%
Cc1cc2c(Nc3cccc(O)c3)ncnc2s1 26.2%
CCc1cc2c(Nc3ccccc3O)nc(C)nc2s1 9.83%
CCc1cc2c(NCc3ccccc3)nc(C)nc2s1 17.6%
Cc1cc2c(Nc3ccccc3)ncnc2s1 -2.89%
